Assay outcomes as filed in PubChem.
Only some compounds are listed: those with a hit (about 5.3% of all), similar ones and a draw of the others.
TDP1 block: qHTS Assay for Inhibitors of Tyrosyl-DNA Phosphodiesterase (TDP1). recombinant TDP1, AlphaScreen DNA substrate cleavage. Potency, µM (titrated, usually from 130 µM), for the others: at the top dose activity change, negative = inhibition, actives largely listed as inhibitors. Tyrosyl-DNA phosphodiesterase 1 (Homo sapiens), Q9NUW8. 350,000 tested, 0.28% active. AID 485290, 2010; also: potency is read from the fitted curve at half-maximal effect; % is scaled to controls: 0 for no effect and ±100 for the full control effect; nearly all actives have a fitted effect of over 40% in size
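Compounds were preincubated with Tdp1 (1 nM final) for 15 min at room temperature before substrate (15 nM final) started a 5 min reaction; beads (10 ug/ml final) were then added for 10 min before AlphaScreen detection.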
BAZ2B inh: qHTS Assay for Inhibitors of BAZ2B | Bromodomain adjacent to zinc finger domain protein 2B (Homo sapiens), Q9UIF8 | AlphaScreen BAZ2B-H3K14Ac peptide displacement | Potency, µM (titrated, usually from 114 µM), for the others: at the top dose activity change, negative = inhibition, hits mostly inhibitors | 360,000 tested, 4.4% active | AID 504333, 2011; also: potency is read from the fitted curve at half-maximal effect; % is scaled to controls: 0 for no effect and ±100 for the full control effect; nearly all actives have a fitted effect of over 60% in size
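In this displacement format the biotinylated H3(5-23) peptide acetylated at Lys14 serves as ligand at 50 nM, with BAZ2B at 50 nM in PBS pH 7.4 containing 0.01% Tween-20. Donor and acceptor beads are 10 ug/mL final.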
JMJD2A Tudor: qHTS Assay for Inhibitors of JMJD2A-Tudor Domain; AlphaScreen JMJD2A-Tudor / H3K4me3 peptide binding; Potency, µM (highest dose often 114 µM), for the others: top-dose activity change, negative = inhibition, most hits filed as inhibitors; 390,000 tested, 4.4% active; also: potency is read from the fitted curve at half-maximal effect; % is scaled to controls: 0 for no effect and ±100 for the full control effect; nearly all actives have a fitted effect of over 50% in size
Six1-Eya2 blk: qHTS Assay for Inhibitors of the Six1/Eya2 Interaction; AlphaScreen GST-Six1/His-Eya2 binding, biochemical; active compounds read low; activity change, % (no concentration beside the values); 360,000 tested, 0.56% active; in the data active = activity change below about -65%; inconclusive = mostly about -30% to -63%; also: % is scaled to controls: 0 for no effect and ±100 for the full control effect
Target sequence (O00167 whole entry, looked up): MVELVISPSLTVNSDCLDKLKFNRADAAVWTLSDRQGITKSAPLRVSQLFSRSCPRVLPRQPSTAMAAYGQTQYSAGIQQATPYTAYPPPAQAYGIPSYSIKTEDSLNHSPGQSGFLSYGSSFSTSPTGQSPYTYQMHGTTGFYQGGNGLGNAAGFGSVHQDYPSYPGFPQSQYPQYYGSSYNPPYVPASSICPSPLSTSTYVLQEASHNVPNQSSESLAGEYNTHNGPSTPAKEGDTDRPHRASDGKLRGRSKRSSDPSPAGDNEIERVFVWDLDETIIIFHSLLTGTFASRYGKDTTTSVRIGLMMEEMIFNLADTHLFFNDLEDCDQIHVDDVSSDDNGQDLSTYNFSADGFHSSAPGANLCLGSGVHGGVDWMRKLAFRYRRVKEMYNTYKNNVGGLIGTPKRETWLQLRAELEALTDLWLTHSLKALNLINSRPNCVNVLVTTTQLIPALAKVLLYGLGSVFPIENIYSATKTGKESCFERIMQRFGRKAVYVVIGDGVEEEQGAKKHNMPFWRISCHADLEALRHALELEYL
Target sequence (Q15475 whole entry, looked up): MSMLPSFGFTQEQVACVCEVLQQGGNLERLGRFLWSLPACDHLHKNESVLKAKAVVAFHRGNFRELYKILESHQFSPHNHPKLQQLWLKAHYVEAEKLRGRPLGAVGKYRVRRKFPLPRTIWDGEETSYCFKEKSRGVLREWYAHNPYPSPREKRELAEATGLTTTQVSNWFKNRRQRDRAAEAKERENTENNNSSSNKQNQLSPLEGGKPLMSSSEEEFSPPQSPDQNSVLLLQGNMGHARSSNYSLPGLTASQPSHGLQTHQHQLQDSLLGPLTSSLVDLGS
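Compounds are tested against tagged Six1 and Eya2 proteins bridged by glutathione donor and nickel acceptor beads; after a one-hour incubation at 37 °C without light, AlphaScreen emission is recorded.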
HP1b binding inh: HTS for Inhibitors of HP1-beta Chromodomain Interactions with Methylated Histone Tails | Chromobox protein homolog 1 (Homo sapiens), P83916 | Potency, µM (top dose mostly 114 µM), inactives show top-dose activity change, negative = inhibition, hits mostly inhibitors | AID 540317, 2011 | AlphaScreen HP1-beta / biotin-H3K9me3 peptide binding | 390,000 tested, 0.56% active; also: potency is read from the fitted curve at half-maximal effect; nearly all actives have a fitted effect of over 70% in size
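Compound inhibition of the preformed complex between 50 nM HP1-beta and 50 nM biotinylated H3K9me3 peptide was read by AlphaScreen. Buffer was PBS pH 7.4 with 0.01% Tween-20. Incubations ran 30 min at room temperature, with 10 ug/mL donor/acceptor beads.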
CtBP-E1A blk: qHTS Assay for Inhibitors of the CtBP/E1A Interaction; CtBP / adenovirus E1A interaction (AlphaScreen); AlphaScreen GST-E1A/His-CtBP binding, 1536-well; active compounds read low; activity change, % (no concentration beside the values); 340,000 tested, 0.49% active; in the data active = activity change below about -65%; inconclusive = mostly about -30% to -63%; also: % is scaled to controls: 0 for no effect and ±100 for the full control effect
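Steps: dispense buffer (Tris pH 8.0, NaCl 300 mM, TCEP 1 mM, BSA, Tween 20); add 5X protein mix (GST-E1A, His-CtBP, 125 nM each); pin 23 nL compound; 2 h at 37 °C, dark; add 5X beads (50 ug/mL); 1 h; read.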
* hit, by the source's call; ? = inconclusive; / = not tested or not shown; ! = not confirmed by another sample; [ ] = remark or other dose. Unless noted, calls follow the shape of the dose curve; as a rule, active = well fitted inhibition curve with a large enough effect; inconclusive = small, poorly fitted or top-dose-only effect; inactive = no such curve, though single readings can be large or run the other way.

SMILES | TDP1 block | BAZ2B inh | JMJD2A Tudor | Six1-Eya2 blk | HP1b binding inh | CtBP-E1A blk
N#Cc1c(NC(=O)CCC(=O)O)sc2c1CCCC2 | -2% | 10% | -8% | 4 | 19% | -9
Cc1cccc(N2CCN(CC(O)COc3ccc4ccccc4c3)CC2)c1 (stereo unspecified) | / | / | -10% | 2 | -3%[57 µM] | -5
Cc1ccc(S(=O)(=O)N2CCOCC2)cc1C(=O)Nc1nc(-c2ccccn2)cs1 | 2% | / | 40µM* | -85* | ? | 3
Cc1ccc(S(=O)(=O)c2cn(Cc3ccccc3Cl)c3ccc(F)cc3c2=O)cc1 | 4% | -3% | 1% | / | 36% | /
O=c1[nH]c(-c2ccc3c(c2)OCO3)nc2c1sc(=S)n2-c1ccccc1 | 3% | 0% | -7% | 5 | 30% | 4
Cc1nn(CCCC(=O)NCc2ccccc2)c(=O)c2cc3sccc3n12 | 4% | 5% | -16% | / | 19% | /
COc1ccc2c(c1)c(=O)oc1c(C)c(OCc3cc(C(=O)O)oc3C)ccc12 | 0% | ? | 28µM* | ? | ? | -19
Cc1oc2cc([N+](=O)[O-])c(O)c([N+](=O)[O-])c2c1C(=O)c1ccc(Cl)cc1 | 0% | 32µM* | 50µM* | -2 | ? | /
COc1ccc(-c2nn3c(-c4ccccn4)nnc3s2)cc1OC | 5% | 45µM* | ? | -81* | 16% | -89*
Cc1ccccc1CNC(=O)c1ccc2c(c1)c(C)c(C)n2C | 11% | 40µM* | ? | / | -20% | /
O=P(c1ccccc1)(c1ccccc1)c1cnc2ccccn12 | 2% | / | ? | / | / | /
Cc1ccc2nc(-c3ccccn3)c(Nc3ccccc3C)n2c1 | 11% | 20µM* | 45µM*! | ? | -21% | -91*
S=C(NCCCn1ccnc1)NC1CCCCC1 | -3% | -37% | -4% | 20 | 33% | 10
N#Cc1nc(-c2ccco2)oc1N1CCCC1 | -1% | 3% | -19% | -2 | 1% | 0
COc1cccc(/C=C2\SC(=S)N(CC3CCCO3)C2=O)c1 (stereo unspecified) | 8% | 8.9µM* | ? | ? | -52% | -12
CCn1c(-c2ccc([N+](=O)[O-])cc2)n[nH]c1=S | 3% | -30% | 3.5µM* | -6 | 22% | -8
CCC1=C(c2ccc(C)cc2)S(=O)(=O)N=C1N1CCC(C(=O)Nc2ccccc2F)CC1 | 3% | -9% | -18% | / | -8% | /
Cc1c(C(=O)NCc2ccccc2Cl)sc2nc3n(c(=O)c12)CCCCC3 | 10% | ? | -13% | / | 62% | /
S=c1[nH]c2ccc(Cl)cc2[nH]1 | -2% | 7% | 45µM* | 0 | ? | 3
O=C1CCCc2cc(S(=O)(=O)N3CCCC(C(=O)NCc4ccc(Cl)cc4)C3)ccc2N1 (stereo unspecified) | -2% | 9%[57.1 µM] | 6% | / | 35% | /
Cc1c2cc(O)c(=O)cc-2oc2cc(O)c(O)cc12 | 12% | 4.5µM* | 1.4µM* | -89* | 0.71µM* | -94*
C#CCCCO/N=C1/C[C@@H](O)[C@@H](O)[C@@H]2[C@@H]3C(=O)N(C4CCCCC4)C(=O)[C@H]3CC[C@@H]12 | 5%[21 µM] | / | / | / | / | /
CC1CCN(S(=O)(=O)c2ccc(C(=O)Nc3nnc(C4CC4)o3)cc2)CC1 | 5% | 50µM* | 1% | -14 | 57% | -20
CN(C)c1ccc(N=C/C=C2\N(C)c3ccccc3C2(C)C)cc1 | 14% | 35µM* | -8%[11.4 µM] | -66* | 50µM* | ?
CN(C)S(=O)(=O)c1cccc(NC(=S)NC(=O)c2ccco2)c1 | -2% | -6% | ? | -1 | 18% | 0
SMILES | TDP1 block | BAZ2B inh | JMJD2A Tudor | Six1-Eya2 blk | HP1b binding inh | CtBP-E1A blk
CCN(CC)CCn1c(NCc2cc(OC)ccc2OC)nc2ccccc21 | 0% | -33% | 50µM* | -8 | 5% | -11
Cc1ccc(C(=O)c2oc3ccccc3c2NC(=O)Cc2ccccc2)cc1 | 4% | 11% | 20% | / | 49% | /
CCOC(=O)SC1=N/C(=C\c2ccc(N(C)C)cc2)C(=O)S1 | 9% | 13µM* | 20µM* | -15 | 35µM* | -17
COc1cc(/C=C2\C(=O)NN(c3ccccc3)C2=O)ccc1OCC(N)=O | -3% | 4% | / | / | / | /
CCOC(=O)C1=C(C)N=c2s/c(=C/c3ccc(OCC(=O)O)c(OC)c3)c(=O)n2C1c1ccc(Cl)cc1 (stereo unspecified) | / | / | 20µM* | -16 | 32µM* | -1
O=C(O)c1cccc(NC(=S)NC(NC(=O)c2cccc([N+](=O)[O-])c2)C(Cl)(Cl)Cl)c1 (stereo unspecified) | 79µM* | -38% | -22% | ? | 7% | -19
COc1cc2[nH]c(=S)n(NC(=O)c3ccccc3)c(=O)c2cc1OC | 3% | ? | 89µM* | -7 | 19% | -7
N#Cc1ccc(N2C(=O)[C@@H]3C(C(=O)c4ccc5ccccc5n4)=NN[C@@H]3C2=O)cc1 | -3% | ? | -17% | -14 | 54% | 0
COc1c(C)cccc1C(=O)Nc1ccc(OCC(=O)N2CCOCC2)cc1C | -3% | 56µM* | -3% | 3 | 45% | -2
COCCOC(=O)C1=C(C)N=C2SCCC(=O)N2C1c1ccc(OCc2ccccc2)c(OC)c1 (stereo unspecified) | 3% | -1% | -20% | / | 15% | /
Fc1cccc(Cl)c1/C=N/n1c(-c2cccnc2)n[nH]c1=S | 9% | ? | 3.2µM* | 2 | 3% | -2
Oc1[nH]c2ccccc2c1C=Nc1ccc2c(c1)OCCO2 | 12% | 35µM* | ? | -11 | -7% | -16
CN(C)S(=O)(=O)c1ccc(C(=O)Nc2nnc(-c3ccco3)o2)cc1 | 8% | 79µM* | 89µM* | -6 | 11% | -14
Cc1c(NC(=O)Nc2ccc(Br)cc2F)sc2nc3n(c(=O)c12)CCC(C)CC3 (stereo unspecified) | 2% | 2% | 0% | / | 37% | /
COc1cc(NS(=O)(=O)c2cc3[nH]c(=O)[nH]c3cc2C)cc(OC)c1OC | 5% | 3% | -17% | / | 18%[57 µM] | /
